Data taken from the supplement of paper PMC8975748.
Counter-ions that a name gives are not always drawn. ± gives the standard deviation of the averaged measurements.

Tests used:
[1] = test system: Saccharomyces cerevisiae BY4741 SeMeCo community; test: z-score of prototroph abundance vs DMSO median; higher = larger share of this subpopulation than in DMSO controls; conditions: 10 µM; 24 h; SM minimal medium; subpopulation (auxotrophy): Prototroph
Summary of the method: (§1)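 Cells of a Saccharomyces cerevisiae BY4741 community, carrying four plasmids that each restored one auxotrophy and encoded a distinct fluorescent protein, were pre-grown overnight to OD600 1.0 and diluted to 0.3. A 70 µl volume was added to 384-well plates acoustically predosed with library drugs (10 µM final) and grown 24 h in minimal SM medium. After paraformaldehyde fixation, automated confocal microscopy was used, with single-auxotroph fluorescent strains for thresholds and autofluorescence correction. The abundance of each subpopulation was scored as a z-score against the vehicle-well median.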

[2] = test system: Saccharomyces cerevisiae BY4741 SeMeCo community; test: z-score of subpopulation abundance vs DMSO median, subpopulation auxotrophic for M; higher = larger share of this subpopulation than in DMSO controls; conditions: 10 µM; 24 h; SM minimal medium; subpopulation (auxotrophy): M
Summary of the method: as §1

[3] = test system: Saccharomyces cerevisiae BY4741 SeMeCo community; test: z-score of subpopulation abundance vs DMSO median, subpopulation auxotrophic for L; higher = larger share of this subpopulation than in DMSO controls; conditions: 10 µM; 24 h; SM minimal medium; subpopulation (auxotrophy): L
Summary of the method: as §1

[4] = test system: Saccharomyces cerevisiae BY4741 SeMeCo community; test: z-score of subpopulation abundance vs DMSO median, subpopulation auxotrophic for U; higher = larger share of this subpopulation than in DMSO controls; conditions: 10 µM; 24 h; SM minimal medium; subpopulation (auxotrophy): U
Summary of the method: as §1

[5] = test system: Saccharomyces cerevisiae BY4741 SeMeCo community; test: z-score of subpopulation abundance vs DMSO median, subpopulation auxotrophic for H; higher = larger share of this subpopulation than in DMSO controls; conditions: 10 µM; 24 h; SM minimal medium; subpopulation (auxotrophy): H
Summary of the method: as §1

[6] = test system: Saccharomyces cerevisiae BY4741 SeMeCo community; test: z-score of subpopulation abundance vs DMSO median, subpopulation auxotrophic for LM; higher = larger share of this subpopulation than in DMSO controls; conditions: 10 µM; 24 h; SM minimal medium; subpopulation (auxotrophy): LM
Summary of the method: as §1

[7] = test system: Saccharomyces cerevisiae BY4741 SeMeCo community; test: z-score of subpopulation abundance vs DMSO median, subpopulation auxotrophic for HM; higher = larger share of this subpopulation than in DMSO controls; conditions: 10 µM; 24 h; SM minimal medium; subpopulation (auxotrophy): HM
Summary of the method: as §1

[8] = test system: Saccharomyces cerevisiae BY4741 SeMeCo community; test: z-score of subpopulation abundance vs DMSO median, subpopulation auxotrophic for UM; higher = larger share of this subpopulation than in DMSO controls; conditions: 10 µM; 24 h; SM minimal medium; subpopulation (auxotrophy): UM
Summary of the method: as §1

[9] = test system: Saccharomyces cerevisiae BY4741 SeMeCo community; test: z-score of subpopulation abundance vs DMSO median, subpopulation auxotrophic for HLU; higher = larger share of this subpopulation than in DMSO controls; conditions: 10 µM; 24 h; SM minimal medium; subpopulation (auxotrophy): HLU
Summary of the method: as §1

[10] = test system: Saccharomyces cerevisiae BY4741 SeMeCo community; test: z-score of subpopulation abundance vs DMSO median, subpopulation auxotrophic for HLM; higher = larger share of this subpopulation than in DMSO controls; conditions: 10 µM; 24 h; SM minimal medium; subpopulation (auxotrophy): HLM
Summary of the method: as §1

[11] = test system: Saccharomyces cerevisiae BY4741 SeMeCo community; test: z-score of subpopulation abundance vs DMSO median, subpopulation auxotrophic for HUM; higher = larger share of this subpopulation than in DMSO controls; conditions: 10 µM; 24 h; SM minimal medium; subpopulation (auxotrophy): HUM
Summary of the method: as §1

[12] = test system: Saccharomyces cerevisiae BY4741 SeMeCo community; test: z-score of subpopulation abundance vs DMSO median, subpopulation auxotrophic for LUM; higher = larger share of this subpopulation than in DMSO controls; conditions: 10 µM; 24 h; SM minimal medium; subpopulation (auxotrophy): LUM
Summary of the method: as §1

[13] = test system: Saccharomyces cerevisiae BY4741 SeMeCo community; test: z-score of subpopulation abundance vs DMSO median, subpopulation auxotrophic for HLUM; higher = larger share of this subpopulation than in DMSO controls; conditions: 10 µM; 24 h; SM minimal medium; subpopulation (auxotrophy): HLUM
Summary of the method: as §1

[14] = test system: Saccharomyces cerevisiae BY4741 SeMeCo community; test: z-score of subpopulation abundance vs DMSO median, subpopulation auxotrophic for HU; higher = larger share of this subpopulation than in DMSO controls; conditions: 10 µM; 24 h; SM minimal medium; subpopulation (auxotrophy): HU
Summary of the method: as §1

[15] = test system: Saccharomyces cerevisiae BY4741 SeMeCo community; test: z-score of subpopulation abundance vs DMSO median, subpopulation auxotrophic for HL; higher = larger share of this subpopulation than in DMSO controls; conditions: 10 µM; 24 h; SM minimal medium; subpopulation (auxotrophy): HL
Summary of the method: as §1

[16] = test system: Saccharomyces cerevisiae BY4741 SeMeCo community; test: mean cell size (pixel area) (pixels); higher = larger cells; conditions: 10 µM; 24 h; SM minimal medium
Summary of the method: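 In this assay, mean cell pixel area per well was obtained from automated confocal images of paraformaldehyde-fixed yeast analysed in Harmony. The cells were a Saccharomyces cerevisiae BY4741 community with four plasmids, each complementing one auxotrophy and carrying a fluorescent marker, grown for 24 h in SM medium with drug at a final 10 µM in 384-well plates. Values are averaged across 3 replicates. Same SeMeCo high-content imaging drug screen: Selleck FDA-approved drugs at 10 µM, 24 h in SM medium, 384-well plates, 3 replicates.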

[17] = test system: Saccharomyces cerevisiae BY4741 SeMeCo community; test: z-score of subpopulation abundance vs DMSO median, subpopulation auxotrophic for LU; higher = larger share of this subpopulation than in DMSO controls; conditions: 10 µM; 24 h; SM minimal medium; subpopulation (auxotrophy): LU
Summary of the method: as §1

| SMILES | z-score of prototroph abundance [1] | z-score of subpopulation abundance [2] | z-score of subpopulation abundance [3] | z-score of subpopulation abundance [4] | z-score of subpopulation abundance [5] | z-score of subpopulation abundance [6] | z-score of subpopulation abundance [7] | z-score of subpopulation abundance [8] | z-score of subpopulation abundance [9] | z-score of subpopulation abundance [10] | z-score of subpopulation abundance [11] | z-score of subpopulation abundance [12] | z-score of subpopulation abundance [13] | z-score of subpopulation abundance [14] | z-score of subpopulation abundance [15] | mean cell size [16] | z-score of subpopulation abundance [17] |
| --- | --- | --- | --- | --- | --- | --- | --- | --- | --- | --- | --- | --- | --- | --- | --- | --- | --- |
| C=C1CCC2C(C)(CO)C(O)CCC2(C)C1CC=C1C=COC1=O (stereo not given) [Dehydroandrographolide] | -0.69 | 0.35 | 1.46 | -0.43 | 0.8 | 1.74 | 0.87 | 0.16 | 0.64 | 0.5 | 0.26 | 1.23 | 0.91 | – | – | – | – |
| COc1cnc(NS(=O)(=O)c2ccc(N)cc2)nc1 [Sulfameter] | 0 | 0.05 | -0.37 | – | -0.43 | -0.51 | 0.07 | 0.21 | -0.26 | 0.42 | 0.14 | 0.64 | -0.07 | -0.1 | -0.38 | – | – |
| O=C(CCCN1CCC(O)(c2ccc(Cl)cc2)CC1)c1ccc(F)cc1 [Haloperidol] | – | -0.16 | 0.68 | -0.4 | – | – | -0.68 | -0.69 | 0.13 | -0.12 | -0.8 | -0.06 | 0.12 | -0.95 | 0.01 | 12.4 ± 0.2 | – |
| CCN1CC(CCN2CCOCC2)C(c2ccccc2)(c2ccccc2)C1=O (stereo not given) [Doxapram HCl] | 0.14 | 0 | – | 0.42 | -0.42 | -0.29 | -0.61 | 0.7 | -0.53 | -1.09 | 0.9 | -0.43 | -0.71 | -0.57 | -1.3 | 12.5 ± 0.14 | – |
| CC[C@H]1OC(=O)[C@H](C)[C@@H](O[C@H]2C[C@@](C)(OC)[C@@H](O)[C@H](C)O2)[C@H](C)[C@@H](O[C@@H]2O[C@H](C)C[C@H](N(C)C)[C@H]2O)[C@](C)(O)C[C@@H](C)/C(=N\OCOCCOC)[C@H](C)[C@@H](O)[C@]1(C)O [Roxithromycin] | -0.63 | – | -0.94 | 0.31 | 0.59 | 0.13 | 0.24 | 0.31 | 0 | -0.45 | 1.28 | 0.55 | -0.6 | 0.46 | 0.42 | 12.4 ± 0.26 | -0.28 |
| COCCCOc1ccnc(C[S+]([O-])c2nc3ccccc3[nH]2)c1C (stereo not given) [Rebeprazole sodium] | -0.38 | 0.58 | – | 0.15 | -0.76 | 0.03 | 0.23 | 0.75 | 1.09 | -0.22 | 0.36 | 0.11 | 0.04 | -0.49 | -0.55 | – | – |
| O=C(O)CCC(=O)OC[C@@H](NC(=O)C(Cl)Cl)[C@H](O)c1ccc([N+](=O)[O-])cc1 [Chloramphenicol sodium succinate] | -0.62 | – | 2.27 | -0.91 | 0.42 | 1.25 | 0.94 | -0.25 | 1.48 | 0.81 | 0.13 | 1.21 | 0.88 | -1.04 | 1.46 | 12.13 ± 0.03 | 0.45 |
| Cn1c([N+](=O)[O-])cnc1COC(N)=O [Ronidazole] | 1.22 | -0.37 | – | 0.01 | -1.34 | -0.82 | -1.32 | -0.8 | -0.68 | -0.96 | -0.57 | -0.5 | -0.24 | -1.13 | -0.38 | 12.5 ± 0.033 | – |
| CCn1cc(C(=O)O)c(=O)c2cc(F)c(N3CCNCC3)nc21 [Enoxacin] | 0.22 | -0.85 | – | -0.4 | -0.39 | 1.61 | -1.07 | – | 0.23 | – | -0.01 | 0.62 | 0.48 | -0.82 | 0.3 | 12.3 ± 0.26 | – |
| CO[C@H]1C[C@@H]2CC[C@@H](C)[C@@](O)(O2)C(=O)C(=O)N2CCCC[C@H]2C(=O)O[C@H]([C@H](C)C[C@@H]2CC[C@@H](OP(C)(C)=O)[C@H](OC)C2)CC(=O)[C@H](C)/C=C(\C)[C@@H](O)[C@@H](OC)C(=O)[C@H](C)C[C@H](C)/C=C/C=C/C=C/1C [Ridaforolimus (Deforolimus, MK-8669)] | -18.3 | -1.24 | – | – | 15.9 | 5.98 | 20.9 | 12.7 | 23.1 | 16.1 | 29.1 | 11 | 21.4 | 25.9 | – | 14.2 ± 0.11 | – |
| Oc1ccc([C@H]2COc3cc(O)ccc3C2)cc1 [Equol] | 0.13 | – | -0.21 | -0.12 | -0.53 | 0.45 | 0.47 | 0.05 | 0 | -0.88 | -0.27 | -0.14 | 0.35 | -0.01 | -0.02 | 12.4 ± 0.17 | -0.26 |
| O=C1NCC2(CCN(CCc3ccccc3)CC2)O1 [Fenspiride HCl] | -0.38 | 0.25 | – | 0.18 | -0.41 | -0.15 | -0.15 | 0.21 | 1.03 | 0.35 | -0.64 | -0.59 | 1.16 | -0.8 | 0.27 | 12.6 ± 0.16 | – |
| O=C1[C@@H]2[C@H]3CC[C@H](C3)[C@@H]2C(=O)N1C[C@@H]1CCCC[C@H]1CN1CCN(c2nsc3ccccc23)CC1 [lurasidone] | 0.9 | – | 0.42 | -1.4 | 0.55 | 0.39 | -0.31 | -1.38 | -0.09 | -0.11 | -0.45 | -0.46 | -0.82 | -0.35 | 0.22 | 12.19 ± 0.019 | -0.67 |
| Fc1ccc(C(c2ccc(F)cc2)N2CCN(C/C=C/c3ccccc3)CC2)cc1 [Flunarizine 2HCl] | -1.16 | -0.21 | – | -0.07 | 0.98 | 1.5 | 1.01 | -0.39 | 0.59 | 1.25 | 0.51 | 1.42 | 1.3 | 0.97 | 0.64 | 12.38 ± 0.06 | – |
| Nc1ccc2cc3ccc(N)cc3nc2c1 [Proflavine Hemisulfate] | 5.49 | – | -8.37 | -8.08 | 5.37 | -5.03 | 6.84 | -8.07 | -4.5 | -2.37 | -4.39 | -5.16 | -2.15 | -6.91 | -4.25 | 12.06 ± 0.0063 | -9.25 |
